Results as given in the supplement of paper PMC12067093, “Discovery and optimisation of a covalent ligand for TRIM25 and its application to targeted protein ubiquitination” (Chemical Science, 2025).
Targets with the largest changes are over-represented here; the source holds about 21,000 in all.
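Note: competitive chemoproteomic profiling in live THP-1 cells with an iodoacetamide desthiobiotin (IA-DTB) probe, comparing probe-labelled peptide intensities in compound-treated cells against DMSO-treated controls.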

UniProt P54920, sequence (P54920 whole entry, looked up): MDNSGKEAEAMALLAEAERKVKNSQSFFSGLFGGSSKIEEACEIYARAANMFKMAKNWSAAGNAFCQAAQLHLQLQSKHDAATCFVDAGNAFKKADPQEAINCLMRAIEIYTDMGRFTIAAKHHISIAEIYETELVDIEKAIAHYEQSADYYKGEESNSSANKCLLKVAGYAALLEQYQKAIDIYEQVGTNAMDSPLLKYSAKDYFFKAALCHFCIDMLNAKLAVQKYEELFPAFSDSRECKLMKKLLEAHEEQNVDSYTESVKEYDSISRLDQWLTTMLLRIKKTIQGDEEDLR
UniProt Q8N3F8, sequence (Q8N3F8 whole entry, looked up): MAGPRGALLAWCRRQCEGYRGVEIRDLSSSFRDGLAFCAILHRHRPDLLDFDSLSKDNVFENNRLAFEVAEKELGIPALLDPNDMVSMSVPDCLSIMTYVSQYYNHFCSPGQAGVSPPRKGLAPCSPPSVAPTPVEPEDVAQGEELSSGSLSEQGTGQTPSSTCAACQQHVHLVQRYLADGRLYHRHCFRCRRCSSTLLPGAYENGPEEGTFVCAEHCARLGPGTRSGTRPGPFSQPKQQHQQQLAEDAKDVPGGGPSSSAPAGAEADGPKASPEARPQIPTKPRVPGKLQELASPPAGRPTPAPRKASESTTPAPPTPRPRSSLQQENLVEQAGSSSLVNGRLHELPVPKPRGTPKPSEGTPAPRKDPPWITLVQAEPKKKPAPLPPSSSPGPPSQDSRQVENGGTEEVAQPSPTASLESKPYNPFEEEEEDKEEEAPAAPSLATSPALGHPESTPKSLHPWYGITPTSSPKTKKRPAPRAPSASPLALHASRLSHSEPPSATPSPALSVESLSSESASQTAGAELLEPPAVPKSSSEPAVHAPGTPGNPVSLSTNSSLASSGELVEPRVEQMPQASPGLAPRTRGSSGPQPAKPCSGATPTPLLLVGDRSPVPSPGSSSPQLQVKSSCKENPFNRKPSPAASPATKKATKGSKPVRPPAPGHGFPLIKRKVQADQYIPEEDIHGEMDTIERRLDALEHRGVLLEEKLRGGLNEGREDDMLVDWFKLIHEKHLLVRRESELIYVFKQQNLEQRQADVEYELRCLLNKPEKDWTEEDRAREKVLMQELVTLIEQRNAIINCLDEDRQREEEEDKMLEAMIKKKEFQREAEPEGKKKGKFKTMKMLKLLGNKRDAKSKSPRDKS
UniProt Q00266, sequence (Q00266 whole entry): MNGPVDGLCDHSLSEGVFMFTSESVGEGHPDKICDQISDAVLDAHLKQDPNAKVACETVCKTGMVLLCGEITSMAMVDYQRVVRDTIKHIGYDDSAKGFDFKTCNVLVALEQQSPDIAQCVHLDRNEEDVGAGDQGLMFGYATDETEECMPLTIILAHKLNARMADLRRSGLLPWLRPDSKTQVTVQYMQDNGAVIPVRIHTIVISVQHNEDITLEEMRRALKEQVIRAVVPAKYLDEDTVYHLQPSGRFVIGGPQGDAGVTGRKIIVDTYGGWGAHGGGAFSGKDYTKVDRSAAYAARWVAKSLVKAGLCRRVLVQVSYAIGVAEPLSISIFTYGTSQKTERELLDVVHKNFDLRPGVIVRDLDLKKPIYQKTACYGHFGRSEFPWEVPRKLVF
UniProt P40926, sequence (P40926 whole entry, looked up): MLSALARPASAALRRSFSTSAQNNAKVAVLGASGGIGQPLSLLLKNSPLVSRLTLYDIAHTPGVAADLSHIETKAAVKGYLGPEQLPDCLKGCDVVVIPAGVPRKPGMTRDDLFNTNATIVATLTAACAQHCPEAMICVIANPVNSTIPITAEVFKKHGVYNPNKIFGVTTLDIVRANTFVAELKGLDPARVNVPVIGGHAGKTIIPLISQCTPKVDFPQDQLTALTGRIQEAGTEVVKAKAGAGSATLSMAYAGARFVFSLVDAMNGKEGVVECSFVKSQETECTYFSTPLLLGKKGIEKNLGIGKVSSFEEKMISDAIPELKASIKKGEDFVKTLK
UniProt Q9NX58, sequence (Q9NX58 whole entry, looked up): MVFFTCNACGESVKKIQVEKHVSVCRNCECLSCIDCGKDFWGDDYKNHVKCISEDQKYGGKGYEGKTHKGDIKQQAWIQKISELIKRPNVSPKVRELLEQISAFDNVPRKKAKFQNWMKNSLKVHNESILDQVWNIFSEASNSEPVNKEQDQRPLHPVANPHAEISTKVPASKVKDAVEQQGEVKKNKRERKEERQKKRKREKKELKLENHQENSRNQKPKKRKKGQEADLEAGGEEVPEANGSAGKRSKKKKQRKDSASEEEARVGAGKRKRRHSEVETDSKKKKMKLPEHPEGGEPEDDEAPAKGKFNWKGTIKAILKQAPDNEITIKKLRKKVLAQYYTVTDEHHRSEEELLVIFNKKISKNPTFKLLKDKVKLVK
UniProt Q07820, sequence (Q07820 whole entry, looked up): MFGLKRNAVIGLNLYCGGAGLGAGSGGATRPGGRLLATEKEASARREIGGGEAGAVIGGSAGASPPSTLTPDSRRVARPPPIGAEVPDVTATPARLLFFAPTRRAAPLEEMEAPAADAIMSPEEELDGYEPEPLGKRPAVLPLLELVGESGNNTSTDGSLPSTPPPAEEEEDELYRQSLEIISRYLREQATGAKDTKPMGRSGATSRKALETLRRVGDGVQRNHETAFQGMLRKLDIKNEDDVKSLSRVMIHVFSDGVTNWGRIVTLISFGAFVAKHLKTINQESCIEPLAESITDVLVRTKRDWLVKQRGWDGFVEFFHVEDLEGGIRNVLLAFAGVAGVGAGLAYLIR
UniProt P49321, sequence (P49321 whole entry, looked up): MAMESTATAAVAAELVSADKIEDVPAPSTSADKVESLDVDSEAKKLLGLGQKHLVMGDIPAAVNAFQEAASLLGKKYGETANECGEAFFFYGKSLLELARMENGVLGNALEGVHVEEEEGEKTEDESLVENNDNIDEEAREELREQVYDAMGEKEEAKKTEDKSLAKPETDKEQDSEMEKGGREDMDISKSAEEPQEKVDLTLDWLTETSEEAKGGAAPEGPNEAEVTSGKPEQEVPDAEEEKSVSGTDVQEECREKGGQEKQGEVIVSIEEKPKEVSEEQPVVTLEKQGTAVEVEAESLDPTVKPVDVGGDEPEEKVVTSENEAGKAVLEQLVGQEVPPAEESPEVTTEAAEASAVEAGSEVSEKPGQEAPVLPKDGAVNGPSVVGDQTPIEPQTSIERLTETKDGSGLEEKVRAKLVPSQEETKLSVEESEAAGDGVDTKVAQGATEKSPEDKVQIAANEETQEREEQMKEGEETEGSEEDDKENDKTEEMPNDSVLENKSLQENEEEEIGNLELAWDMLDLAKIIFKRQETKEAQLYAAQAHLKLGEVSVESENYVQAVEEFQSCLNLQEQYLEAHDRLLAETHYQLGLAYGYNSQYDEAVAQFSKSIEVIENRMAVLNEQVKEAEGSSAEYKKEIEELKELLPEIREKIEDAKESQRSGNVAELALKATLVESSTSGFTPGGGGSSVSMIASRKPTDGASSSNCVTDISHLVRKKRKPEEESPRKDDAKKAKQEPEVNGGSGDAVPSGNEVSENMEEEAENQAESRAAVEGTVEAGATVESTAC
UniProt Q14764, sequence (Q14764 whole entry, looked up): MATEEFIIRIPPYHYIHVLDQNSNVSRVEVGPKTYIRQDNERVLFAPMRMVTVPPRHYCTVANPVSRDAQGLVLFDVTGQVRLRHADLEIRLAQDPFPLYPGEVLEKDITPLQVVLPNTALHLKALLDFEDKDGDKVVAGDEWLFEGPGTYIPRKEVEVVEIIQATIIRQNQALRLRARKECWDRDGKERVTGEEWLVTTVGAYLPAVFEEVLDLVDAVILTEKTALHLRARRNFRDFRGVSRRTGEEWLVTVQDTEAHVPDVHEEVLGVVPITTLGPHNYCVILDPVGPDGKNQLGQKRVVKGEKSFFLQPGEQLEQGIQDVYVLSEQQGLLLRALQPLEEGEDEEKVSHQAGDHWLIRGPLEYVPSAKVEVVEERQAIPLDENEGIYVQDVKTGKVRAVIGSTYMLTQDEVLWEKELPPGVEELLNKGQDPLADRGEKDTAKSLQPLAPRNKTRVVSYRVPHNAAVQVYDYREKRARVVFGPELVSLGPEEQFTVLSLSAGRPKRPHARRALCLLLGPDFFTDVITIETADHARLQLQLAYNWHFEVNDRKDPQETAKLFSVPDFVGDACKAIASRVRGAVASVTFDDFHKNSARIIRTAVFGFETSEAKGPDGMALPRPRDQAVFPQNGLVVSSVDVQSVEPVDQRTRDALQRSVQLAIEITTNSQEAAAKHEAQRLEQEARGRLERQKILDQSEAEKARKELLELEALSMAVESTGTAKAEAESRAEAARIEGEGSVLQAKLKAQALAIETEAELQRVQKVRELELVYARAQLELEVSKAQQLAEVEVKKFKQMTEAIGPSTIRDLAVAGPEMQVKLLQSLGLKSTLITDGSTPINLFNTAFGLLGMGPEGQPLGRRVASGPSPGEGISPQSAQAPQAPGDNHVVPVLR
UniProt Q13496, sequence (Q13496 whole entry, looked up): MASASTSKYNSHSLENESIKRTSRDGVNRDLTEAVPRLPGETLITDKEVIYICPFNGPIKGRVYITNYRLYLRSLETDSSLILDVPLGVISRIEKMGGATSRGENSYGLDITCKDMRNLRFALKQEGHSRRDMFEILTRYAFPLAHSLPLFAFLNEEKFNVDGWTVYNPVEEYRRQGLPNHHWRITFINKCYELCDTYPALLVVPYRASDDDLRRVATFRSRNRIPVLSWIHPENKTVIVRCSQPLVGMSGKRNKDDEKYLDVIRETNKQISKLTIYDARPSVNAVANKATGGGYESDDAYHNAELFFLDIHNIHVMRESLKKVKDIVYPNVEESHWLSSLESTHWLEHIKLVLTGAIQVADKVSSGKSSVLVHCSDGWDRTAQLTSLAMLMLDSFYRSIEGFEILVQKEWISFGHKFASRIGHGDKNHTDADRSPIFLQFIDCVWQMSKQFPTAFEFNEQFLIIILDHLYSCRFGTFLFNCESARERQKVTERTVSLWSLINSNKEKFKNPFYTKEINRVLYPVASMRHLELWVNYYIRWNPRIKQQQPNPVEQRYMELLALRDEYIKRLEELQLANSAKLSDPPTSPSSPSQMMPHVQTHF

These targets were tested with CC1Cc2ccccc2N1C(=O)C1CCCN(C1)C(=O)CCl (mixture of isomers) [TRIM25 ligand 11 (diastereomer mixture)] (assay: probe-labelled cysteine peptide fold change vs DMSO (competition) (log2 fold change); higher = less target engagement (more negative = stronger competition)). Conditions: 10 µM; THP-1; incubation time: 4 h.
For “MAP4K1_Q92918_334+335_SSSLGIPDADCCR (UniProt Q92918)”, the “probe-labelled cysteine peptide fold change” value was -0.0222. “NANS_Q9NR45_19_WVGGQHPCFIIAEIGQNHQGDLDVAK (UniProt Q9NR45)” was tested, and the “probe-labelled cysteine peptide fold change” value was 0.0689. For “MTPAP_Q9NVV4_324_FSHQASGFQCDLTTNNR (UniProt Q9NVV4)”, the “probe-labelled cysteine peptide fold change” value was 0.592. In the case of “MAU2_Q9Y6X3_145_AIQISQQTPYWHCR (UniProt Q9Y6X3)”, the “probe-labelled cysteine peptide fold change” value is reported as -0.167. “MYO18A_Q92614_1046_LHFVHCFLPVAEGWAGEPR (UniProt Q92614)” was tested, and the “probe-labelled cysteine peptide fold change” value was 0.231. For “METAP1_P53582_255_KLVQTTYECLMQAIDAVKPGVR (UniProt P53582)”, the “probe-labelled cysteine peptide fold change” value was -0.564. “MORC3_Q14149_744_ETCHQSTETDAVFLLESINGK (UniProt Q14149)” was tested, and the “probe-labelled cysteine peptide fold change” value was 0.143. “NAPA_P54920_84_HDAATCFVDAGNAFK (UniProt P54920)” was tested, and the “probe-labelled cysteine peptide fold change” value was 0.0886. For “MAT1A_Q00266_34_ICDQISDAVLDAHLK (UniProt Q00266)”, the “probe-labelled cysteine peptide fold change” value was 0.555. In the case of “MDN1_Q9NU22_3690_LLGSQLLACTLSHNTLFGEAPSDLMVKPDGPYDFYQHPNVPEAR (UniProt Q9NU22)”, the “probe-labelled cysteine peptide fold change” value is reported as 0.00494. “MIS12_Q9H081_133_YKTELCTK (UniProt Q9H081)” was tested, and the “probe-labelled cysteine peptide fold change” value was -0.0461. In the case of “NASP_P49321_568_LGEVSVESENYVQAVEEFQSCLNLQEQYLEAHDR (UniProt P49321)”, the “probe-labelled cysteine peptide fold change” value is reported as -0.127. For “LYAR_Q9NX58_6+9_VFFTCNACGESVKK (UniProt Q9NX58)”, the “probe-labelled cysteine peptide fold change” value was -0.135. In the case of “MICALL1_Q8N3F8_194_CSSTLLPGAYENGPEEGTFVCAEHCAR (UniProt Q8N3F8)”, the “probe-labelled cysteine peptide fold change” value is reported as 0.154. In the case of “MOGS_Q13724_137_HTCEQGDGVGPYGWEFHDGLSFGR (UniProt Q13724)”, the “probe-labelled cysteine peptide fold change” value is reported as -0.0183. For “MTMR3_Q13615_188_LCGSYPQELIVPAWITDK (UniProt Q13615)”, the “probe-labelled cysteine peptide fold change” value was 0.105. “LUC7L3_O95232_58_SDLGPCEK (UniProt O95232)” was tested, and the “probe-labelled cysteine peptide fold change” value was -0.0397. “MED7_O43513_223_DAALCVLIDEMNERP (UniProt O43513)” was tested, and the “probe-labelled cysteine peptide fold change” value was 0.0565. For “METTL13_Q8N6R0_226_FRPVPGSALQIFELCAQEQR (UniProt Q8N6R0)”, the “probe-labelled cysteine peptide fold change” value was 0.025. “MPG_P29372_56_AGQPHSSSDAAQAPAEQPHSSSDAAQAPCPR (UniProt P29372)” was tested, and the “probe-labelled cysteine peptide fold change” value was 0.193. “MOV10_Q9HCE1_172_NGGTQSVTLTHLFPLCR (UniProt Q9HCE1)” was tested, and the “probe-labelled cysteine peptide fold change” value was 0.234. For “MCL1_Q07820_286_TINQESCIEPLAESITDVLVR (UniProt Q07820)”, the “probe-labelled cysteine peptide fold change” value was -0.36. For “METAP2_P50579_263_IIDCAFTVTFNPK (UniProt P50579)”, the “probe-labelled cysteine peptide fold change” value was 0.0495. With “NAXD_Q8IW45_261_GERDILSNGQQVLVCSQEGSSR (UniProt Q8IW45)” the “probe-labelled cysteine peptide fold change” value was 0.0581. For “MED13L_Q71F56_1457_LGQHKPICK (UniProt Q71F56)”, the “probe-labelled cysteine peptide fold change” value was -0.182. For “MTM1_Q13496_242_CSQPLVGMSGKR (UniProt Q13496)”, the “probe-labelled cysteine peptide fold change” value was -0.862. “MTMR1_Q13613_438_TSVVVHCSDGWDR (UniProt Q13613)” was tested, and the “probe-labelled cysteine peptide fold change” value was 0.559. With “MVP_Q14764_515_ALCLLLGPDFFTDVITIETADHAR (UniProt Q14764)” the “probe-labelled cysteine peptide fold change” value was 0.505. “MFN1_Q8IWA4_513_LCSDFQEDIVFR (UniProt Q8IWA4)” was tested, and the “probe-labelled cysteine peptide fold change” value was 0.257. In the case of “MDH2_P40926_93_GCDVVVIPAGVPR (UniProt P40926)”, the “probe-labelled cysteine peptide fold change” value is reported as -0.0615. For “LTA4H_P09960_26_CSVDFTR (UniProt P09960)”, the “probe-labelled cysteine peptide fold change” value was -0.0535. For “MTA2_O94776_106_CSVTLLNETDILSQYLEK (UniProt O94776)”, the “probe-labelled cysteine peptide fold change” value was 0.0256.

Same assay, conditions: 50 µM; THP-1; incubation time: 4 h
“MAP4K1_Q92918_334+335_SSSLGIPDADCCR (UniProt Q92918)” was tested, and the “probe-labelled cysteine peptide fold change” value was -0.126. For “NANS_Q9NR45_19_WVGGQHPCFIIAEIGQNHQGDLDVAK (UniProt Q9NR45)”, the “probe-labelled cysteine peptide fold change” value was 0.0782. With “MTPAP_Q9NVV4_324_FSHQASGFQCDLTTNNR (UniProt Q9NVV4)” the “probe-labelled cysteine peptide fold change” value was 0.896. With “MAU2_Q9Y6X3_145_AIQISQQTPYWHCR (UniProt Q9Y6X3)” the “probe-labelled cysteine peptide fold change” value was 0.0177. For “MYO18A_Q92614_1046_LHFVHCFLPVAEGWAGEPR (UniProt Q92614)”, the “probe-labelled cysteine peptide fold change” value was 0.422. With “METAP1_P53582_255_KLVQTTYECLMQAIDAVKPGVR (UniProt P53582)” the “probe-labelled cysteine peptide fold change” value was -0.516. With “MORC3_Q14149_744_ETCHQSTETDAVFLLESINGK (UniProt Q14149)” the “probe-labelled cysteine peptide fold change” value was -0.605. In the case of “NAPA_P54920_84_HDAATCFVDAGNAFK (UniProt P54920)”, the “probe-labelled cysteine peptide fold change” value is reported as 0.00981. In the case of “MAT1A_Q00266_34_ICDQISDAVLDAHLK (UniProt Q00266)”, the “probe-labelled cysteine peptide fold change” value is reported as 0.255. For “MDN1_Q9NU22_3690_LLGSQLLACTLSHNTLFGEAPSDLMVKPDGPYDFYQHPNVPEAR (UniProt Q9NU22)”, the “probe-labelled cysteine peptide fold change” value was 0.105. “MIS12_Q9H081_133_YKTELCTK (UniProt Q9H081)” was tested, and the “probe-labelled cysteine peptide fold change” value was 0.0357. With “NASP_P49321_568_LGEVSVESENYVQAVEEFQSCLNLQEQYLEAHDR (UniProt P49321)” the “probe-labelled cysteine peptide fold change” value was 0.217. In the case of “LYAR_Q9NX58_6+9_VFFTCNACGESVKK (UniProt Q9NX58)”, the “probe-labelled cysteine peptide fold change” value is reported as -0.2. For “MICALL1_Q8N3F8_194_CSSTLLPGAYENGPEEGTFVCAEHCAR (UniProt Q8N3F8)”, the “probe-labelled cysteine peptide fold change” value was -0.0569. With “MOGS_Q13724_137_HTCEQGDGVGPYGWEFHDGLSFGR (UniProt Q13724)” the “probe-labelled cysteine peptide fold change” value was -0.127. For “MTMR3_Q13615_188_LCGSYPQELIVPAWITDK (UniProt Q13615)”, the “probe-labelled cysteine peptide fold change” value was 0.265. In the case of “LUC7L3_O95232_58_SDLGPCEK (UniProt O95232)”, the “probe-labelled cysteine peptide fold change” value is reported as -0.155. With “MED7_O43513_223_DAALCVLIDEMNERP (UniProt O43513)” the “probe-labelled cysteine peptide fold change” value was -0.131. “METTL13_Q8N6R0_226_FRPVPGSALQIFELCAQEQR (UniProt Q8N6R0)” was tested, and the “probe-labelled cysteine peptide fold change” value was -0.292. For “MPG_P29372_56_AGQPHSSSDAAQAPAEQPHSSSDAAQAPCPR (UniProt P29372)”, the “probe-labelled cysteine peptide fold change” value was -0.822. In the case of “MOV10_Q9HCE1_172_NGGTQSVTLTHLFPLCR (UniProt Q9HCE1)”, the “probe-labelled cysteine peptide fold change” value is reported as 0.148. With “MCL1_Q07820_286_TINQESCIEPLAESITDVLVR (UniProt Q07820)” the “probe-labelled cysteine peptide fold change” value was -0.583. In the case of “METAP2_P50579_263_IIDCAFTVTFNPK (UniProt P50579)”, the “probe-labelled cysteine peptide fold change” value is reported as 0.114. With “NAXD_Q8IW45_261_GERDILSNGQQVLVCSQEGSSR (UniProt Q8IW45)” the “probe-labelled cysteine peptide fold change” value was 0.131. In the case of “MED13L_Q71F56_1457_LGQHKPICK (UniProt Q71F56)”, the “probe-labelled cysteine peptide fold change” value is reported as -0.263. With “MTM1_Q13496_242_CSQPLVGMSGKR (UniProt Q13496)” the “probe-labelled cysteine peptide fold change” value was -0.255. “MTMR1_Q13613_438_TSVVVHCSDGWDR (UniProt Q13613)” was tested, and the “probe-labelled cysteine peptide fold change” value was -0.0364. For “MVP_Q14764_515_ALCLLLGPDFFTDVITIETADHAR (UniProt Q14764)”, the “probe-labelled cysteine peptide fold change” value was 0.893. “MFN1_Q8IWA4_513_LCSDFQEDIVFR (UniProt Q8IWA4)” was tested, and the “probe-labelled cysteine peptide fold change” value was 0.355. “MDH2_P40926_93_GCDVVVIPAGVPR (UniProt P40926)” was tested, and the “probe-labelled cysteine peptide fold change” value was 0.0728. With “LTA4H_P09960_26_CSVDFTR (UniProt P09960)” the “probe-labelled cysteine peptide fold change” value was -0.00265. With “MTA2_O94776_106_CSVTLLNETDILSQYLEK (UniProt O94776)” the “probe-labelled cysteine peptide fold change” value was 0.178.
